Bioassay records: PubChem, Broad Institute
This excerpt belongs to a sample that is enriched for hits.
C diff growth: C. difficile growth inhibitors, primary screen, HTS; 0.25% of 86,000 active; growth activity, negative = inhibition, % at 16 µg/mL (by protocol); Clostridium difficile clinical isolate growth, OD600, 24 h; stronger effect = lower value; AID 1259249, 2017;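 active means mean growth activity at or below -80% and every replicate also at or below -80%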;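 further: 0% = DMSO wells and -100% = levofloxacin 16 µg/mL wells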
* hit, by the source's call; ! = not confirmed by another sample.

SMILES | C diff growth
O=C(Nc1ccc(C(F)(F)F)cc1)N1C[C@@H]2N[C@H](C1)C2c1ccc(-c2cccc(F)c2)cc1 (stereo not given in full) | -99.4*
Cc1ccc(S(=O)(=O)Nc2ccc3c(c2)CC(=O)N([C@@H](C)CO)C[C@H](C)[C@@H](CN(C)C(=O)Nc2ccc4c(c2)OCO4)O3)cc1 | -3.2
CN(C[C@@H]1N[C@H](CO)[C@H]1c1ccc(C2=CCCC2)cc1)C(=O)c1cccc(F)c1 | 8.1
CCCC(=O)Nc1ccc2c(c1)C(=O)N(C)[C@@H]1CC[C@H](CC(=O)NCc3ccccc3Cl)O[C@@H]1CO2 | 3.4
C[C@H]1CN([C@@H](C)CO)C(=O)Cc2cc(NC(=O)CCN3CCOCC3)ccc2O[C@@H]1CN(C)Cc1ccc(-c2ccccc2)cc1 | -3.3
C[C@@H]1CN([C@H](C)CO)C(=O)c2cccc(NC(=O)Nc3ccc(C(F)(F)F)cc3)c2O[C@@H]1CN(C)Cc1ccc(Oc2ccccc2)cc1 | -25.4
CN(C)C(=O)c1cccc(-c2ccc(C3[C@@H]4CN(Cc5cncnc5)C[C@H]3N4)cc2)c1 (stereo not given in full) | -3.8
CO[C@H]1CN(C)C(=O)c2cc(NC(=O)c3ccc4c(c3)OCO4)ccc2OC[C@H](C)NC[C@H]1C | -1.0
N#Cc1ccc(-c2ccc3c(c2)[C@H]2[C@H](CCN2C(=O)c2ccncc2)[C@H](CO)N3)cc1 | -80.5*
C[C@H]1CN([C@@H](C)CO)C(=O)c2cccc(NS(=O)(=O)c3ccc(Cl)cc3)c2O[C@H]1CN(C)C(=O)Nc1ccc(C(F)(F)F)cc1 | 41.7
C[C@@H]1CN([C@@H](C)CO)C(=O)c2cccc(NC(=O)c3cnccn3)c2O[C@@H]1CN(C)Cc1ccc(C(F)(F)F)cc1 | 1.8
COc1ccc(C#Cc2ccc([C@@H]3[C@H]4CN(Cc5ccccc5F)CCCCN4[C@H]3CO)cc2)cc1 | -94.2*
COc1cccc(C#Cc2ccc3c(c2)[C@@H]2[C@@H](CCN2C(=O)c2ccccc2F)[C@@H](CO)N3C)c1 | -97.5*
COc1ccccc1C#Cc1ccc2c(c1)[C@@H]1[C@@H](CCN1C(=O)c1ccncc1)[C@@H](CO)N2 | -94.6*
O=C(C[C@@H]1CC[C@@H]2[C@H](COC[C@H](O)CN2S(=O)(=O)c2ccccc2Cl)O1)N1CCC(Cc2ccccc2)CC1 | -2.6
CO[C@H]1CN(C)C(=O)c2cc(NC(=O)Nc3ccc(Cl)cc3)ccc2OC[C@@H](C)NC[C@H]1C | -4.2
O=C(C[C@@H]1CC[C@H]2[C@@H](COC[C@H](O)CN2C(=O)Nc2ccc(F)cc2)O1)NCC1CC1 | 29.0
CC(C)NC(=O)N(C)C[C@H]1OCCCC[C@H](C)Oc2ccc(NC(=O)Cc3ccccc3)cc2C(=O)N([C@@H](C)CO)C[C@H]1C | -3.5
Fc1cccc(-c2ccc([C@@H]3[C@@H]4CN(Cc5nccs5)C[C@H]3N4)cc2)c1 | 63.6
CCCN(C)C[C@H]1Oc2ncc(-c3cccc(C#N)c3)cc2C(=O)N([C@H](C)CO)C[C@@H]1C | -3.3
COc1ccc(C#Cc2ccc3c(c2)[C@@H]2[C@@H](CCN2Cc2nccs2)[C@@H](CO)N3)cc1 | -1.5
N#Cc1cccc(-c2ccc3c(c2)[C@H]2[C@H](CCN2C(=O)c2ccncc2)[C@@H](CO)N3)c1 | -2.8
CN(C)C(=O)c1ccc(-c2ccc3c(c2)[C@H]2[C@H](CCN2Cc2cncnc2)[C@H](CO)N3)cc1 | -5.9
O=C(C[C@@H]1CC[C@@H]2[C@H](COC[C@@H](O)CN2S(=O)(=O)c2cccc(F)c2)O1)Nc1ccccc1 | 20.2
COc1ccc(NC(=O)N2CC[C@@H]3[C@H]2c2cc(-c4ccc(F)cc4)ccc2N(C)[C@H]3CO)cc1 | 46.1
SMILES | C diff growth
COc1ccc2c3c(n(C)c2c1)[C@@H](CO)N(CC1CCOCC1)CC31CCN(C(=O)Nc2ccccc2)CC1 | 2.1
CC(C)(O)C#Cc1ccc([C@@H]2[C@@H](CO)N3CCCCN(Cc4ccccc4F)C[C@@H]23)cc1 | 5.8
O=C(C[C@@H]1C[C@@H]2c3cc(NC(=O)c4cccnc4)ccc3O[C@@H]2[C@@H](CO)O1)NCC1CC1 | 4.3
COc1cccc(S(=O)(=O)N[C@H]2C=C[C@@H](CC(=O)NCc3ccncc3)O[C@H]2CO)c1 | -2.4
COc1ccccc1CN1CC[C@H]2[C@H](CO)Nc3ccc(-c4cccc(F)c4)cc3[C@H]21 | -1.8
COc1ccc(C#Cc2ccc([C@H]3[C@@H](CO)N4CCCCN(Cc5ccccc5F)C[C@H]34)cc2)cc1 | -99.8*
COc1ccc(-c2ccc(C3[C@@H]4CN(S(=O)(=O)c5cccc(C)c5)C[C@H]3N4)cc2)cc1 (stereo not given in full) | -4.3
